In PubChem BioAssay AID687014 (The Scripps Research Institute Molecular Screening Center, 2013):
Hit rate of the full screen: of about 370,000 compounds, about 6,800 (1.8%) were called active. Shown is part of a subset that was picked to be rich in actives. Values without a mark were called inactive.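 Rule for the calls: active = activation above a cutoff set at the mean of all screened compounds plus 3 SD (cut at about 10% in these data); inactive = the rest.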

The compounds below were run on Nuclear hormone receptor DAF-12 (Heterodera glycines), GAL4 fusion (assay: H. glycines DAF-12 receptor agonists, primary screen, cell-based, luminescence, HEK293, GAL4 fusion, UAS-luciferase (AID 687014;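 note: 0% = DMSO wells and 100% = sodium butyrate wells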)). Conditions: HEK293 GAL4-hgDAF12 UAS-luciferase reporter, agonist luminescence; at 6.8 µM; stronger effect = higher value; normalized to butyrate control.
COc1ccc(C(C)(O)c2nc(-c3cc(F)cc(F)c3)cs2)cc1 (configuration not stated) gave an activation of -1.7%. With Cc1nc2nc(SCC(=O)Nc3cccc(F)c3)[nH]c2cc1Br the activation was 0.38%. With COc1ccc(Cc2nc3ccc(C(=O)NCC4CCOCC4)cc3o2)cc1OC the activation was 2.3%. For COc1ccc(NC(=O)Nc2ccc3nsnc3c2)cc1, the activation was 15.7% (active). CCOc1ccc(-c2nnc(-c3ccco3)o2)cc1 was tested, and the activation was 13.6% (active). COc1cccc(Cn2cc(COC(=O)Nc3ccc(F)cc3)nn2)c1 was tested, and the activation was -2.67%. O=C(O)Cn1cnc2c(NCc3ccccc3)ncnc21 gave an activation of 1.82%. In the case of CCOC(=O)c1c(C)[nH]c(C2=NNC(=NC(C)COC)SC2)c1C (configuration not stated), the activation was 12.9% (active). CCN(CC)C(=O)CSc1nc2ccccc2o1 was tested, and the activation was 4.9%. For CC(=O)c1cccc(NC(=O)Nc2ccc(C)cc2)c1, the activation was 11.1% (active). For COC(=O)C(NC(C)=O)(Nc1nc2c(s1)CCCC2)C(F)(F)F (configuration not stated), the activation was -0.75%. With CN1CCN(/N=C/c2ccc(-c3ccc([N+](=O)[O-])cc3)o2)CC1 the activation was 10.5% (active). In the case of O=C(Oc1ccc(-c2nc(-c3ccccn3)no2)cc1)c1ccccc1, the activation was 10.9% (active). Work on C#CCN([C@@H](C)C(=O)OCC)S(=O)(=O)c1ccc(Br)cc1F yielded an activation of 3.49%. With CCS(=O)(=O)n1nc(-c2ccccc2)nc1SCc1ccccc1 the activation was 13.2% (active). Compound CC(C)Oc1ccc(/C=C(\NC(=O)/C=C/c2ccco2)C(=O)NCCc2nc3ccccc3[nH]2)cc1 has an activation of -4.59%. COc1ccc(NC(=O)C2CCC(CNC(=O)[C@@H]3Cc4ccccc4CN3)CC2)cc1 (some centres not stated) gave an activation of -1.49%. Compound COC(=O)c1cc2c(c3c4cc(F)ccc4n(S(=O)(=O)c4ccccc4)c13)C(=O)N(Cc1ccccc1OC)C2 has an activation of 0.57%. Compound CC(C)Cn1c(N2CCN(C(=O)/C=C/c3ccccc3)CC2)nc2ccccc21 has an activation of -3.13%. Compound COC(=O)CSc1nnc(-c2cccnc2)o1 has an activation of 1.06%. Compound CC(C)n1c(O)c(N=Nc2ccccn2)c2ccccc21 has an activation of 1.77%. For FC(F)(F)c1cccc(Cn2ccc3ccc(-c4ccc5ccn(Cc6ccccc6)c5c4)cc32)c1, the activation was -0.72%. In the case of Cc1ccc(NC(=O)Cc2cccc(F)c2)c(S(=O)(=O)N2CCOCC2)c1, the activation was 1.41%. Work on CCN(CC(=O)NCCc1ccccc1)S(=O)(=O)c1ccc(C)cc1 yielded an activation of -0.97%. Brc1ccc(COCCc2cn(Cc3ccccc3)c3ccccc23)cc1 gave an activation of 0.93%. CCOc1cc(/C=N/O)ccc1OCc1ccccc1F was tested, and the activation was 1.1%. In the case of CC(C)Cn1c(SCC(=O)Nc2ccc(Cl)cc2F)nc(O)cc1=O, the activation was -0.64%. In the case of CCCC[C@H]1C2CC(OC(=O)NCc3ccccc3)C(C2)[C@H]2CCCCN21 (some centres not stated), the activation was -3.36%. In the case of O=C(Cn1c(N2CCN(C/C=C/c3ccccc3)CC2)nc2ccccc21)c1ccccc1, the activation was -0.26%. Compound CCc1ccc(Oc2coc3cc(O)ccc3c2=O)cc1 has an activation of 2.19%. CCS(=O)(=O)n1nc(-c2ccc(OC)cc2)nc1SC was tested, and the activation was 2.82%. In the case of COc1ccc(-c2ccccc2C2Cc3nnccc3CN2C(=O)Nc2ccccc2)cc1 (configuration not stated), the activation was -0.36%. C#CCN(C[C@@H]1[C@@H](OC(=O)NC2CC2)[C@@H](OC(=O)NC2CC2)Cn2c(=O)ccc(=O)n21)S(=O)(=O)c1ccc(C)cc1 showed an activation of -1.94%. Compound O=C(Nc1cc(-c2nc3ncccc3o2)ccc1Cl)c1ccco1 has an activation of 2.36%. With O=C(CCS(=O)(=O)c1ccccc1)Nc1ccc(Cl)c(Cl)c1 the activation was 5%. Compound S=C1NC(c2ccccc2)=NCN1c1ccc(Br)cc1 has an activation of 4.34%. COc1cc(NC(=O)C2CCCN(S(=O)(=O)c3ccc(C(C)(C)C)cc3)C2)cc(OC)c1 (configuration not stated) showed an activation of 4.12%. Work on Cc1ccccc1CS(=O)(=O)Cc1ccc(C(=O)Nc2ccc(Cl)cc2)o1 yielded an activation of -3.81%. In the case of Fc1ccccc1OCCSc1nc2ccccc2o1, the activation was 3.51%. For CC1CCCCC1NC(=O)Cn1c(=O)cnc2ccccc21 (configuration not stated), the activation was -0.26%. For C[C@H]1CCC/C=C/C(=O)c2c(O)cc(O)cc2CC(=O)O1, the activation was -13.8%. Compound COc1ccnc(C(=O)N2CCC(Oc3cccnc3)CC2)c1 has an activation of -2.68%. CCN(c1ccccc1)S(=O)(=O)c1cc(C(=O)NCc2ccccn2)ccc1C showed an activation of 0.44%. In the case of CC(C)CNS(=O)(=O)CC1NCCc2ccccc21 (configuration not stated), the activation was -0.34%. For Cc1ccc(NN=C2C(=O)OC(C)(C)OC2=O)c(C)c1, the activation was 11.5% (active). Compound CC(C)(C)NS(=O)(=O)c1ccc(NC(=O)C2CCCO2)cc1 (configuration not stated) has an activation of -2.61%. With COc1cc2c(cc1OC)/C(=C/C(=O)c1ccc(NC(C)=O)cc1)NCC2 the activation was 0.96%. CN(C(=O)c1cc2c(=O)n3ccccc3nc2s1)C1CCCCC1 was tested, and the activation was 13% (active). With Clc1ccc(Nc2nc(-c3cccs3)cs2)nc1 the activation was 19.5% (active). In the case of O=C(CSc1nc2ccccc2o1)N/N=C/c1ccccc1C(=O)O, the activation was 1.68%. In the case of COC(=O)c1sc(NC(=O)COC(=O)C2CCC2)c(C(=O)OC)c1C, the activation was 0.97%. For COc1ccccc1NS(=O)(=O)c1ccc(C)c(C(=O)NNC(=O)c2csc(N3CCOCC3)n2)c1, the activation was -0.05%. For COc1ccc(N(CC(=O)NCc2ccc(F)cc2)C(=O)CCC(=O)Nc2nccs2)cc1, the activation was 1.39%. Nc1nc(SCC(=O)Nc2ccc(Cl)c([N+](=O)[O-])c2)n[nH]1 showed an activation of -3.01%. In the case of Fc1ccc2nc(Nc3nc4c(s3)CCCC4)sc2c1, the activation was 12.8% (active). For Cc1nn2c3cc(N4CCOCC4)ccc3nc2c2ccccc12, the activation was 11.4% (active). Compound CCOc1ccc(NC(=O)C2CCCN(C(=O)Nc3ccccc3)C2)cc1 (configuration not stated) has an activation of 1.89%. CCN1CCC(=NNC(=O)c2ccc(C)c([N+](=O)[O-])c2)CC1 was tested, and the activation was -0.03%. O=C(Cc1ccc(Cl)cc1)NC(=S)Nc1ccccc1O showed an activation of 3.46%. For O=C(Nc1cccc(Cl)c1Cl)c1ccccc1NC(=O)C1CC=CCC1C(=O)O (configuration not stated), the activation was 5.07%. For COc1cccc(C(=O)Nc2cc3c(cc2Br)OCCCO3)c1, the activation was 13.2% (active). For COc1ccc2nc(SCC(=O)Nc3c(C)cc(C)cc3C)[nH]c2c1, the activation was -0.27%. For CC(NC(=O)C(=O)N/N=C/c1ccc(Cl)cc1)c1ccccc1 (configuration not stated), the activation was -4.35%. Cc1cc2c(C)nc(N/N=C/c3ccccc3)nc2o1 showed an activation of 4.01%. Work on Cc1cccc(CN2CCN(C3CN(Cc4cn(Cc5cc(C)cc(C)c5)nn4)S(=O)(=O)C3)CC2)c1 (configuration not stated) yielded an activation of -3.8%. Compound COc1ccc(OCc2cc(C(=O)N3CCCC3)no2)c2ccccc12 has an activation of 7.54%. O=C(Nc1ccccc1)c1ccc2c(c1)OCCCO2 was tested, and the activation was 15.1% (active). Compound CN(C)c1ccc(NC(=O)NC2CCCCN(Cc3ccc(Cl)cc3)C2=O)cc1 (configuration not stated) has an activation of -1.5%. CCOC(=O)C1CCN(C(=O)c2ccccc2N(C)S(=O)(=O)c2ccccc2)CC1 showed an activation of 0.69%. With CCCN(CCC)C(=O)C1c2ccccc2Oc2ccccc21 the activation was -0.5%. For Cc1ccn(-c2cccc(-n3ccc(C)n3)n2)n1, the activation was 18.1% (active). In the case of COc1ccc(-c2ccc3c(n2)CCCN3S(=O)(=O)c2ccc(C)cc2)cc1, the activation was 1.42%. Compound C=C(C)C1CC23C(=O)C4(C(=O)c5ccccc5)C[C@@]5(C)CCC(CC2C1(C)C)(C4=O)C35OC (some centres not stated) has an activation of -0.57%. COc1ccc(C=C2CCC3C(CCCC34OCCO4)C2=O)cc1 (configuration not stated) showed an activation of 2.78%. With CC(=O)N1CC2(C)CN(C(C)=O)CC(C)(C1)C2=O the activation was 1.11%. For C[C@@H]1ON(C)[C@H]2C[C@H]3c4[nH]c5cccc(-c6ccc7c(c6)OCO7)c5c4CCN3C[C@@H]12, the activation was -2.08%. With Cc1ccccc1Nc1nc(N)nc(CSc2ccccc2)n1 the activation was 16.4% (active). With CS(=O)(=O)N1CCc2nc(-c3ccccc3)sc2C1 the activation was 15.3% (active). Compound Cc1ccsc1C(=O)NCCc1ccco1 has an activation of 8.62%. In the case of CCC(c1nc2ccccc2[nH]1)n1c(=O)c(-c2cccs2)nc2ccccc21 (configuration not stated), the activation was 1.53%. CN1CCN(NC(=O)c2ccc(S(=O)(=O)N3CCCCCC3)cc2)CC1 gave an activation of -0.88%. For Cc1ccc(-c2nnc(-n3nnc4ccccc43)c3ccccc23)cc1, the activation was 0.07%. O=C(NCc1ccco1)c1ccc(NS(=O)(=O)c2cccc([N+](=O)[O-])c2)cc1 showed an activation of 0.98%. In the case of COC(=O)Cc1nnn2c1[C@H](C)[C@@H](OC)c1cc(Br)ccc1-2, the activation was 3.49%. With CC(=O)C1(C(=O)Nc2nccs2)CC(c2ccccc2C(F)(F)F)=NO1 (configuration not stated) the activation was 0.67%. O=S1(=O)c2c(cccc2N2CCCC2)O[C@H](COCc2ccccc2)CN1C1CC1 showed an activation of -1.8%. O=S1(=O)c2c(NCc3ccco3)cccc2Oc2ccccc2CN1Cc1cn(Cc2cccc(C(F)(F)F)c2)nn1 showed an activation of -3.4%. Work on O=Cc1cn(-c2ccccc2)nc1-c1ccccn1 yielded an activation of -0.68%. COc1cccc(-c2cc(CNC(=O)[C@@H](Cc3ccccc3)NC(=O)[C@H]3O[C@@H](n4cnc(C(N)=O)n4)[C@H](O)[C@@H]3O)no2)c1 gave an activation of 3.48%. For Cc1ccc(C(=O)NC(=S)Nc2ccccc2C)cc1, the activation was 12.1% (active). Compound CC1CCN(c2ccc(-c3ccc(NC(=O)c4ccco4)cc3)nn2)CC1 has an activation of 7.1%. For COc1ccc(/C=N/Nc2ccccc2C(=O)O)cc1, the activation was 12.8% (active).
